Drawing on article PMC7862700, “An all-to-all approach to the identification of sequence-specific readers for epigenetic DNA modifications on cytosine”, this text covers binding signal for seven sequences.

Holding throughout (assay): DAPPL (digital affinity profiling via proximity ligation, sequencing); 10 mM Tris-HCl pH 7.5, 50 mM NaCl, 1 mM DTT, 4% glycerol, room temperature, 30 min; GST-TFs on glutathione beads, 16-mer random dsDNA library, 0.1% formaldehyde crosslink after washing; high values mean tight binding
What all share (conditions): protein: recombinant; tags: N-terminal GST; dsDNA, one strand shown

Test [1] addresses T1, ERF (Homo sapiens, UniProt P50548 1-548).
T1 sequence: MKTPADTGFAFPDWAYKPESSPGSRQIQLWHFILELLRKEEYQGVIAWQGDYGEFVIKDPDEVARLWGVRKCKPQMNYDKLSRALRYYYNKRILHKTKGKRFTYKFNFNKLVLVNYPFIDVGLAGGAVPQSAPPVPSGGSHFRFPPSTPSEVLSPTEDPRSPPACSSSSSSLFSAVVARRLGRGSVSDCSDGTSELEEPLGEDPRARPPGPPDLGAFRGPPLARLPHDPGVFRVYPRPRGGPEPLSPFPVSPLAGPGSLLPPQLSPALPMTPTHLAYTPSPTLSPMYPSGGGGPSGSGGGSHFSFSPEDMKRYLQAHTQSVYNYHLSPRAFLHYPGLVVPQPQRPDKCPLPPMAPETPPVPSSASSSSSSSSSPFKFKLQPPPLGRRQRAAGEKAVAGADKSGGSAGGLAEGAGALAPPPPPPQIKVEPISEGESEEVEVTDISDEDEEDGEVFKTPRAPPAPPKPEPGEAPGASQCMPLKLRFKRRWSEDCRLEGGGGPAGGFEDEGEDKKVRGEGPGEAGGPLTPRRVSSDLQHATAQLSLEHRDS
In short, it runs like this: (§1)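 Pools were built from human transcription factors expressed in yeast as GST fusions, captured on glutathione beads and DNA-barcoded, along with a tag-only sample. Incubation with 200 nmole of a 16-mer random double-stranded DNA library lasted 30 min at room temperature in Tris/NaCl/DTT/glycerol buffer, and was followed by washing, 0.1% formaldehyde crosslinking, proximity ligation, PCR amplification and Illumina NextSeq500 sequencing. Binding signal is the quotient of each hexamer's read frequency for a factor and its frequency for the tag-only sample.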

Test [2] addresses T2, ETV3L (Homo sapiens, UniProt Q6ZN32 1-361).
T2 sequence: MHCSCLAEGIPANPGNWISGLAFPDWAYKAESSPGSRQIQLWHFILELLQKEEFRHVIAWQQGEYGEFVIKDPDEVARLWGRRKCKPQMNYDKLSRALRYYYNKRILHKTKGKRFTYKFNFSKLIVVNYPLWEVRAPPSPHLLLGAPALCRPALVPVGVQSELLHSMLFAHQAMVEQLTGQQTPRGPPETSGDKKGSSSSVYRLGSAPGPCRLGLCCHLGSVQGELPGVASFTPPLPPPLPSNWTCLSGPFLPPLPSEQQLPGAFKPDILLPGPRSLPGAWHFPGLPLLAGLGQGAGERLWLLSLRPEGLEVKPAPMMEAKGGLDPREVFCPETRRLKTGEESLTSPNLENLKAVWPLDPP
In short, it runs like this: as §1

Test [3] addresses T3, ETS2 (Homo sapiens, UniProt P15036 1-469).
T3 sequence: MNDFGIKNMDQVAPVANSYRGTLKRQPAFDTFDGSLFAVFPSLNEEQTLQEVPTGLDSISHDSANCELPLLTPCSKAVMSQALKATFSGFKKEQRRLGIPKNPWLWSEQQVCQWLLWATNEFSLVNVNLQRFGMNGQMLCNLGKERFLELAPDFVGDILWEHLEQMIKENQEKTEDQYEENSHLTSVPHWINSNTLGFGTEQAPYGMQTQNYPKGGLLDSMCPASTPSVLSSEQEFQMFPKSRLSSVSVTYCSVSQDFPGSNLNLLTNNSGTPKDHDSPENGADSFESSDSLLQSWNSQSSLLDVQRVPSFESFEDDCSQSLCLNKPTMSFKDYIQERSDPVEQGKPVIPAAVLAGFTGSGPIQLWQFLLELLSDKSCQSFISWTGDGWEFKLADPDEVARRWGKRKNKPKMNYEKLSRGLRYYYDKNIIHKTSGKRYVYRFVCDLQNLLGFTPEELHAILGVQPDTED
In short, it runs like this: as §1

For test [4], the target named is T4, SPDEF (Homo sapiens, UniProt O95238 1-335).
T4 sequence: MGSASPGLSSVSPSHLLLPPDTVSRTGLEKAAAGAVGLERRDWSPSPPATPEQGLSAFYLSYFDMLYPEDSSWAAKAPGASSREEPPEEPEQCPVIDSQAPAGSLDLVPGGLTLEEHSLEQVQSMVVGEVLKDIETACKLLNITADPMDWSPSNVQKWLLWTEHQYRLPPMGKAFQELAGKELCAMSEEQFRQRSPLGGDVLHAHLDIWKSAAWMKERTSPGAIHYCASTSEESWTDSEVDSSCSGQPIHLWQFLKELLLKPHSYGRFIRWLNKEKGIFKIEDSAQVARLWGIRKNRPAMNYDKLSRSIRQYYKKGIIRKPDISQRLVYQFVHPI
In short, it runs like this: as §1

The target of test [5] is T5, ETV7 (Homo sapiens, UniProt Q9Y603 1-341).
T5 sequence: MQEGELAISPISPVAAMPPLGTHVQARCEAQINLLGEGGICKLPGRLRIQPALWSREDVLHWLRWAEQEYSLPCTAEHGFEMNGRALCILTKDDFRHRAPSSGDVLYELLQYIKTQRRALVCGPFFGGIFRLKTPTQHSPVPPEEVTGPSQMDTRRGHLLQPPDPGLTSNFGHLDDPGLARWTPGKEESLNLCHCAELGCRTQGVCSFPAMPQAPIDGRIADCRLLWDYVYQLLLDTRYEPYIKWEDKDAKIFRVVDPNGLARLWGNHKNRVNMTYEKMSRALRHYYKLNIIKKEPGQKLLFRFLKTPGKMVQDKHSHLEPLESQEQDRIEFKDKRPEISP
In short, it runs like this: as §1

Test [6] concerns the target T6, ELF5 (Homo sapiens, UniProt Q9UKW6-2 1-255).
T6 sequence: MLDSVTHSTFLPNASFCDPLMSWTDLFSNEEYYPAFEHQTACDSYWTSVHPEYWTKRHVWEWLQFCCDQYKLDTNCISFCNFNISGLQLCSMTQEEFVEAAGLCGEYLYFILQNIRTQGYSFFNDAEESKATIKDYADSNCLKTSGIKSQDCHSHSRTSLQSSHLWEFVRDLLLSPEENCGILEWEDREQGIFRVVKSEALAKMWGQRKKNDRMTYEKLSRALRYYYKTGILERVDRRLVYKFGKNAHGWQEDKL
In short, it runs like this:
as §1

The target in test [7] is T7, ETV3 (Homo sapiens, UniProt P41162-2 1-143).
T7 sequence: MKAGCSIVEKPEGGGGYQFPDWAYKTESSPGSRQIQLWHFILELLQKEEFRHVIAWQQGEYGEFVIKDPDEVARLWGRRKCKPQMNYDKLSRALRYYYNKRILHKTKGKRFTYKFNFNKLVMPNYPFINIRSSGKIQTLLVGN
The method in brief:
as §1

Test [8] addresses ETV6 (Homo sapiens, UniProt P41212 1-452). In short, it runs like this:
as §1

Chain of ETV6 (P41212 whole entry): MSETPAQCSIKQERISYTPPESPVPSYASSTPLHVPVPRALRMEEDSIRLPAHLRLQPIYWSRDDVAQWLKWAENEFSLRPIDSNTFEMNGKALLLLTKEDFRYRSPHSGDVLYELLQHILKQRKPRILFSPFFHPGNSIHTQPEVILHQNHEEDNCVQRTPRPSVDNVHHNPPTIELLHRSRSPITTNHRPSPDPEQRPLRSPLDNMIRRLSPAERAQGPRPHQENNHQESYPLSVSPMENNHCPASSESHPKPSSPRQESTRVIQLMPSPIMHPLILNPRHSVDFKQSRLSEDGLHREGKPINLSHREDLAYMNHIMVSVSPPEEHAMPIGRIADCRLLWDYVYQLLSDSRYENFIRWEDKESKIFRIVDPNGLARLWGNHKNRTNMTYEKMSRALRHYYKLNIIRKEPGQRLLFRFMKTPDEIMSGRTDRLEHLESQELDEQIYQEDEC

In the case of ACACTA, the binding signal is 1.15 fold enrichment (6-mer frequency, TF over GST control) in test [1]; 1.18 fold enrichment (6-mer frequency, TF over GST control) in test [2]; 1.1 fold enrichment (6-mer frequency, TF over GST control) in test [3]; 1.09 fold enrichment (6-mer frequency, TF over GST control) in test [4]; 1.15 fold enrichment (6-mer frequency, TF over GST control) in test [5]; 1.09 fold enrichment (6-mer frequency, TF over GST control) in test [6]. The binding signal in test [7] was 1.12 fold enrichment (6-mer frequency, TF over GST control); in test [8], 1.21 fold enrichment (6-mer frequency, TF over GST control).
Take AAGTCA: the binding signal in test [1] was 1.2 fold enrichment (6-mer frequency, TF over GST control); in test [2], 1.19 fold enrichment (6-mer frequency, TF over GST control); in test [3], 1.21 fold enrichment (6-mer frequency, TF over GST control); in test [4], 1.18 fold enrichment (6-mer frequency, TF over GST control); in test [5], 1.24 fold enrichment (6-mer frequency, TF over GST control); in test [6], 1.21 fold enrichment (6-mer frequency, TF over GST control). The binding signal in test [7] was 1.15 fold enrichment (6-mer frequency, TF over GST control); in test [8], 1.26 fold enrichment (6-mer frequency, TF over GST control).
In the case of GTACAT, the binding signal is 1.36 fold enrichment (6-mer frequency, TF over GST control) in test [1]; 1.32 fold enrichment (6-mer frequency, TF over GST control) in test [2]; 1.36 fold enrichment (6-mer frequency, TF over GST control) in test [3]; 2.06 fold enrichment (6-mer frequency, TF over GST control) in test [4]; 1.53 fold enrichment (6-mer frequency, TF over GST control) in test [5]; 1.3 fold enrichment (6-mer frequency, TF over GST control) in test [6]. Also, the binding signal in test [7] was 1.34 fold enrichment (6-mer frequency, TF over GST control); in test [8], 1.4 fold enrichment (6-mer frequency, TF over GST control).
For the sequence GATGCA, the binding signal is 1.2 fold enrichment (6-mer frequency, TF over GST control) in test [1]; 1.14 fold enrichment (6-mer frequency, TF over GST control) in test [2]; 1.16 fold enrichment (6-mer frequency, TF over GST control) in test [3]; 1.47 fold enrichment (6-mer frequency, TF over GST control) in test [4]; 1.04 fold enrichment (6-mer frequency, TF over GST control) in test [5]; 1.1 fold enrichment (6-mer frequency, TF over GST control) in test [6]. Further, the binding signal is 1.16 fold enrichment (6-mer frequency, TF over GST control) in test [7] and 1.02 fold enrichment (6-mer frequency, TF over GST control) in test [8].
As for AATTTG, the binding signal was 1.28 fold enrichment (6-mer frequency, TF over GST control) in test [1]; 1.3 fold enrichment (6-mer frequency, TF over GST control) in test [2]; 1.32 fold enrichment (6-mer frequency, TF over GST control) in test [3]; 1.24 fold enrichment (6-mer frequency, TF over GST control) in test [4]; 1.38 fold enrichment (6-mer frequency, TF over GST control) in test [5]; 1.33 fold enrichment (6-mer frequency, TF over GST control) in test [6]. Also, the binding signal in test [7] is 1.39 fold enrichment (6-mer frequency, TF over GST control); in test [8], 1.22 fold enrichment (6-mer frequency, TF over GST control).
Turning to GTTCAC, the binding signal in test [1] is 1.29 fold enrichment (6-mer frequency, TF over GST control); in test [2] it was 1.25 fold enrichment (6-mer frequency, TF over GST control); in test [3], 1.28 fold enrichment (6-mer frequency, TF over GST control); in test [4] it was 1.23 fold enrichment (6-mer frequency, TF over GST control); in test [5], 1.29 fold enrichment (6-mer frequency, TF over GST control); in test [6], 1.13 fold enrichment (6-mer frequency, TF over GST control). The binding signal in test [7] was 1.19 fold enrichment (6-mer frequency, TF over GST control); in test [8] it was 1.2 fold enrichment (6-mer frequency, TF over GST control).
For the sequence TACACG, the binding signal in test [1] is 1.06 fold enrichment (6-mer frequency, TF over GST control); in test [2], 1.03 fold enrichment (6-mer frequency, TF over GST control); in test [3], 1.11 fold enrichment (6-mer frequency, TF over GST control); in test [4], 1.18 fold enrichment (6-mer frequency, TF over GST control); in test [5], 1.15 fold enrichment (6-mer frequency, TF over GST control); in test [6], 1.13 fold enrichment (6-mer frequency, TF over GST control). Moreover, the binding signal is 1.08 fold enrichment (6-mer frequency, TF over GST control) in test [7] and 1.07 fold enrichment (6-mer frequency, TF over GST control) in test [8].
